Assay results from PubChem BioAssay (EPA / NIEHS).
Activity calls are given as the source filed them. Rule for the calls: active = hit-call score of the fitted dose curve at least 0.9, where 1 is the maximum; inactive = score below 0.9.

Tests used:
Details in all cases: mRNA level, 48 h; actives raise or lower the signal
[1] = read-out: Cytochrome P450 3A4 (Homo sapiens) (UniProt P08684); assay: LTEA_HepaRG_CYP3A4: Life Technologies and Expression Analysis (LTEA) Assay for CYP3A4 using HepaRG (AID 2283487)
Method in brief: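 In a human hepatic line (HepaRG), duplicate wells were treated 48 h with up to 100 uM chemical in half-log dilutions. Endpoint: CYP3A4 mRNA induction or loss relative to 0.5% DMSO vehicle, by qRT-PCR.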

[2] = read-out: DNA damage-inducible transcript 3 (DDIT3), DDIT3 (gene 1649); assay: LTEA_HepaRG_DDIT3: Life Technologies and Expression Analysis (LTEA) Assay for DNA damage-inducible transcript 3 (DDIT3) using HepaRG (AID 2283488)
Method in brief: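 Changes in DDIT3 transcript, in either direction relative to 0.5% DMSO vehicle, were quantified by TaqMan qRT-PCR after 48 h chemical exposure of HepaRG cells at 8 concentrations, maximum 100 uM.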

[3] = read-out: Early growth response protein 1 (EGR1) transcription factor, EGR1 (gene 1958); assay: LTEA_HepaRG_EGR1: Life Technologies and Expression Analysis (LTEA) Assay for Early growth response protein 1 (EGR1) transcription factor using HepaRG (AID 2283490)
Method in brief: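 Differentiated HepaRG cells in serum-free induction medium exposed 48 hours, duplicate, to 8 half-log concentrations up to 100 uM in 0.5% DMSO. EGR1 mRNA measured by TaqMan qRT-PCR, normalized to ACTB, GAPDH, POLR2A; bidirectional fit versus DMSO.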

[4] = read-out: Ezrin (EZR), EZR (gene 7430); assay: LTEA_HepaRG_EZR: Life Technologies and Expression Analysis (LTEA) Assay for Ezrin (EZR) using HepaRG (AID 2283491)
Method in brief: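 Gain or loss of EZR mRNA is scored relative to 0.5% DMSO in human HepaRG cultures treated 48 h with test chemicals in duplicate, eight half-log concentrations from 100 uM.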

[5] = read-out: Cytochrome P450 3A7 (Homo sapiens) (UniProt P24462); assay: LTEA_HepaRG_CYP3A7: Life Technologies and Expression Analysis (LTEA) Assay for CYP3A7 using HepaRG (AID 2283492)
Method in brief: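 HepaRG cells plated 48 h, then dosed in serum-free induction medium for 48 h at 8 concentrations (top 100 uM, half-log steps, 0.5% DMSO). CYP3A7 mRNA by qRT-PCR, normalised to ACTB/GAPDH/POLR2A; bidirectional fit versus DMSO.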

CYP3A5 (gene 1577) = assay: LTEA_HepaRG_CYP3A5: Life Technologies and Expression Analysis (LTEA) Assay for CYP3A5 using HepaRG (AID 2283493)
Method in brief: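 mRNA induction or loss of CYP3A5 assessed in HepaRG after 48 h dosing, 100 uM top concentration, duplicate wells; TaqMan qRT-PCR with ACTB, GAPDH, POLR2A normalization; 0.5% DMSO as negative control.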

[6] = read-out: Fatty Acid-Binding Protein 1 (FABP1), FABP1 (gene 2168); assay: LTEA_HepaRG_FABP1: Life Technologies and Expression Analysis (LTEA) Assay for Fatty Acid-Binding Protein 1 (FABP1) using HepaRG (AID 2283494)
Method in brief: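 Differentiated human HepaRG cells exposed 48 h in serum-free induction medium to eight half-log concentrations up to 100 uM (0.5% DMSO), duplicate. FABP1 mRNA by qRT-PCR, normalised to ACTB, GAPDH, POLR2A; bidirectional fitting against DMSO.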

[7] = read-out: Cytochrome P450 4A22 (Homo sapiens) (UniProt Q5TCH4); assay: LTEA_HepaRG_CYP4A22: Life Technologies and Expression Analysis (LTEA) Assay for Cytochrome P450 4A22 (CYP4A22) using HepaRG (AID 2283495)
Method in brief: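 qRT-PCR of CYP4A22 mRNA (Fluidigm TaqMan, normalized to three housekeeping genes) after 48 h chemical exposure of HepaRG cells; 8-point half-log series, top 100 uM, 0.5% DMSO vehicle. Bidirectional curve fitting vs DMSO baseline.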

[8] = read-out: Cytochrome P450 7A1 (Homo sapiens) (UniProt P22680); assay: LTEA_HepaRG_CYP7A1: Life Technologies and Expression Analysis (LTEA) Assay for Cytochrome P450 7A1 (CYP7A1) using HepaRG (AID 2283496)
Method in brief: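 Gene expression endpoint in human HepaRG liver cells treated for 48 h with test chemicals (up to 100 uM, 0.5% DMSO). Values come from bidirectional concentration-response fitting versus DMSO.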

[9] = read-out: Glutathione S-Transferase (GSTA2), GSTA2 (gene 2939); assay: LTEA_HepaRG_GSTA2: Life Technologies and Expression Analysis (LTEA) Assay for Glutathione S-Transferase (GSTA2) using HepaRG (AID 2283497)
Method in brief: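 Differentiated human HepaRG cells were exposed in duplicate for 48 h in serum-free induction medium, 8 points from 100 uM top in half-log steps, 0.5% DMSO. GSTA2 mRNA was measured by TaqMan qRT-PCR, normalized to ACTB, GAPDH and POLR2A; bidirectional fit versus DMSO.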

[10] = read-out: Glutamate-cysteine ligase catalytic (GCLC), GCLC (gene 2729); assay: LTEA_HepaRG_GCLC: Life Technologies and Expression Analysis (LTEA) Assay for Glutamate-cysteine ligase catalytic (GCLC) using HepaRG (AID 2283498)
Method in brief: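 Differentiated HepaRG cells exposed 48 h in serum-free induction medium, eight-point half-log series topping at 100 uM in 0.5% DMSO, duplicates. GCLC mRNA by qRT-PCR normalized to ACTB, GAPDH and POLR2A, fitted bidirectionally versus DMSO.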

[11] = read-out: growth arrest and DNA damage 45 (GADD45G), GADD45G (gene 10912); assay: LTEA_HepaRG_GADD45G: Life Technologies and Expression Analysis (LTEA) Assay for growth arrest and DNA damage 45 (GADD45G) using HepaRG (AID 2283499)
Method in brief: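 Differentiated human HepaRG cells in serum-free induction medium were exposed for 48 h to 8 half-log concentrations up to 100 uM in 0.5% DMSO, in duplicate. GADD45G mRNA was measured by TaqMan qRT-PCR, normalised to ACTB, GAPDH and POLR2A, and fitted bidirectionally against DMSO.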

[12] = read-out: Glutamate-cysteine ligase regulatory (GCLM), GCLM (gene 2730); assay: LTEA_HepaRG_GCLM: Life Technologies and Expression Analysis (LTEA) Assay for Glutamate-cysteine ligase regulatory (GCLM) using HepaRG (AID 2283500)
Method in brief: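 Human liver HepaRG cultures receive test chemicals for 48 hours at up to 100 uM in 0.5% DMSO. GCLM expression is measured by qRT-PCR and analysed for increases or decreases against vehicle.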

[13] = read-out: Glutathione S-transferase M3 (GSTM3), GSTM3 (gene 2947); assay: LTEA_HepaRG_GSTM3: Life Technologies and Expression Analysis (LTEA) Assay for Glutathione S-transferase M3 (GSTM3) using HepaRG (AID 2283501)
Method in brief: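 Differentiated HepaRG cells in serum-free induction medium were exposed in duplicate for 48 h to 8 half-log concentrations up to 100 uM in 0.5% DMSO. GSTM3 mRNA was measured by TaqMan qRT-PCR, normalized to ACTB/GAPDH/POLR2A, and fitted bidirectionally versus DMSO.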

[14] = read-out: Heat shock 70 kDa protein 1 (HSPA1A), gene 3303; assay: LTEA_HepaRG_HSPA1A: Life Technologies and Expression Analysis (LTEA) Assay for Heat shock 70 kDa protein 1 (HSPA1A) using HepaRG (AID 2283502)
Method in brief: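 HSPA1A induction in human HepaRG liver cells is measured after 48 h of chemical treatment (100 uM maximum, 0.5% DMSO vehicle). Expression comes from qRT-PCR normalized to endogenous controls.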

[15] = read-out: Hypoxia-inducible factor 1-alpha (Homo sapiens) (UniProt Q16665); assay: LTEA_HepaRG_HIF1A: Life Technologies and Expression Analysis (LTEA) Assay for Hypoxia-inducible factor 1 (HIF1A) Trancription factor using HepaRG (AID 2283503)
Method in brief: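 HepaRG, 48 h exposure, 8-pt half-log series from 100 uM, 0.5% DMSO vehicle, duplicates. Readout: HIF1A transcript by qRT-PCR (Fluidigm array), housekeeping-normalised. Bidirectional curve fit vs DMSO baseline.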

[16] = read-out: 3-Hydroxy-3-Methylglutaryl-CoA Synthase 2 (HMGCS2), HMGCS2 (gene 3158); assay: LTEA_HepaRG_HMGCS2: Life Technologies and Expression Analysis (LTEA) Assay for 3-Hydroxy-3-Methylglutaryl-CoA Synthase 2 (HMGCS2) using HepaRG (AID 2283504)
Method in brief: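 Differentiated human HepaRG cells were exposed in duplicate for 48 h in serum-free induction medium to eight concentrations (top 100 uM, half-log steps, 0.5% DMSO). HMGCS2 mRNA was quantified by TaqMan qRT-PCR, normalised to ACTB, GAPDH and POLR2A, then fitted bidirectionally against DMSO.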

HGF (gene 3082) = assay: LTEA_HepaRG_HGF: Life Technologies and Expression Analysis (LTEA) Assay for Hepatocyte Growth Facto (HGF) using HepaRG (AID 2283505)
Method in brief: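 Differentiated human HepaRG cells in serum-free induction medium were exposed in duplicate for 48 h to eight concentrations (top 100 uM, half-log steps, 0.5% DMSO). HGF mRNA was quantified by qRT-PCR, normalized to ACTB, GAPDH and POLR2A.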

[17] = read-out: Insulin Like Growth Factor 1 (IGF1), IGF1 (gene 3479); assay: LTEA_HepaRG_IGF1: Life Technologies and Expression Analysis (LTEA) Assay for Insulin Like Growth Factor 1 (IGF1) using HepaRG (AID 2283506)
Method in brief: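 Using human HepaRG liver cells, IGF1 transcript induction or suppression is measured 48 h after dosing across eight concentrations capped at 100 uM. Values derive from bidirectional concentration-response fitting with DMSO as baseline.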

[18] = read-out: Pro-epidermal growth factor (Homo sapiens) (UniProt P01133); assay: LTEA_HepaRG_EGF: Life Technologies and Expression Analysis (LTEA) Assay for Epidermal growth factor (EGF) using HepaRG (AID 2283489)
Method in brief: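 Differentiated human HepaRG cells, plated 48 h then switched to serum-free induction medium, were exposed for 48 h to test chemicals (8-point half-log series, top 100 uM, 0.5% DMSO). EGF mRNA was quantified by qRT-PCR, normalized to ACTB, GAPDH, POLR2A.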

Sequence of Cytochrome P450 3A4 (Homo sapiens) (P08684 whole entry, looked up): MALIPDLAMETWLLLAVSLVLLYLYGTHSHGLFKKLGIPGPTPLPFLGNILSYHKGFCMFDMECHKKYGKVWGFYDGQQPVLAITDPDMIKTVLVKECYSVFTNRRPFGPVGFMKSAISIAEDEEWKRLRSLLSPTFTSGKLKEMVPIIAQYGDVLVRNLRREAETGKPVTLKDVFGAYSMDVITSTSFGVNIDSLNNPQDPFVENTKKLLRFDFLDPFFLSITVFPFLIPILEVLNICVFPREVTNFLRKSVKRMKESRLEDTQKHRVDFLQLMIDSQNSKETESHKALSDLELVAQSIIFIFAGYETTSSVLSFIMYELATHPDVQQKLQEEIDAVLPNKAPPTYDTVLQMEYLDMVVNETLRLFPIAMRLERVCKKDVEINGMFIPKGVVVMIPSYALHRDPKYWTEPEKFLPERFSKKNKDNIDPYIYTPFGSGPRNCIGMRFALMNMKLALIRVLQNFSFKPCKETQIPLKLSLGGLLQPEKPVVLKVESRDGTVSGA
Sequence of Cytochrome P450 3A7 (Homo sapiens) (P24462 whole entry, looked up): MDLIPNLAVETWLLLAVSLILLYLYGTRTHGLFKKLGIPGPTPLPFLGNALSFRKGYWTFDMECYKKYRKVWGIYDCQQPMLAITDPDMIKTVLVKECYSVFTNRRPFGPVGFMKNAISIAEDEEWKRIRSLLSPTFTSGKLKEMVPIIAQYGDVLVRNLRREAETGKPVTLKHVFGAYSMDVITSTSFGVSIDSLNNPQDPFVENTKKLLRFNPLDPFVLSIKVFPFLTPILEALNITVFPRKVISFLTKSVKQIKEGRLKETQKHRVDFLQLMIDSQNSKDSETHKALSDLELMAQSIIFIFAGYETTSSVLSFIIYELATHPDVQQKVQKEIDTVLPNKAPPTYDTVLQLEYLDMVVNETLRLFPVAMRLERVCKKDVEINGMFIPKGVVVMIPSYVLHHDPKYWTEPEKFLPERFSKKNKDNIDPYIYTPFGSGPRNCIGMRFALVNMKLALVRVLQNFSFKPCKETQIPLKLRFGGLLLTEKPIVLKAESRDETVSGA
Sequence of Hypoxia-inducible factor 1-alpha (Homo sapiens) (Q16665 whole entry, looked up): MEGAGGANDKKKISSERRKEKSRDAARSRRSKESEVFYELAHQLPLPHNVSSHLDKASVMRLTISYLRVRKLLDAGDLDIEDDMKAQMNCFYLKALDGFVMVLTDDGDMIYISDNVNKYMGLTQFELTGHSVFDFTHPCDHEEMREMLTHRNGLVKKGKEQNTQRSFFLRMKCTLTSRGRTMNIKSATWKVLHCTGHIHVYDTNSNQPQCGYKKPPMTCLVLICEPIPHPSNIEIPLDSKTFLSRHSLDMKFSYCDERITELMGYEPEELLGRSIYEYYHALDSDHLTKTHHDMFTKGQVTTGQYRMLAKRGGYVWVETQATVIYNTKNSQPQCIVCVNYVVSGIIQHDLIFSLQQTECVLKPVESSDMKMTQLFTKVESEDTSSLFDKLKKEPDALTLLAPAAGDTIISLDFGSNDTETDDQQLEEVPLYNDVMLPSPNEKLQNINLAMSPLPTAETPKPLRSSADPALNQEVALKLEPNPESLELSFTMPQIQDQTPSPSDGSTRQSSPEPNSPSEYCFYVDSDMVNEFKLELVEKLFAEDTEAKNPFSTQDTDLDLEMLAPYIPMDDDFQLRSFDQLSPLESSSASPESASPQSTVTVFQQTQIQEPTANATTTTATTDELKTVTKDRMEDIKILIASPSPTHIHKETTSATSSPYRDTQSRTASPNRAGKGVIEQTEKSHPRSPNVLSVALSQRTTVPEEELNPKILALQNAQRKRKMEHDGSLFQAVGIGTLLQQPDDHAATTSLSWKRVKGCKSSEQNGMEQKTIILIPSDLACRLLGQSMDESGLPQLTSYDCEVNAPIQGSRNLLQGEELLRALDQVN

## Cc1nn(-c2cc(NS(C)(=O)=O)c(Cl)cc2Cl)c(=O)n1C(F)F
[1]
  AC50: 3.03 µM (active)
[2]
  outcome: inactive
[3]
  outcome: inactive
[4]
  outcome: inactive
[5]
  AC50: 7.34 µM (active)
CYP3A5 (gene 1577)
  outcome: inactive
[6]
  outcome: inactive
[7]
  outcome: inactive
[8]
  outcome: inactive
[9]
  outcome: inactive
[10]
  outcome: inactive
[11]
  outcome: inactive
[12]
  outcome: inactive
[13]
  outcome: inactive
[14]
  outcome: inactive
[15]
  outcome: inactive
[16]
  outcome: inactive
HGF (gene 3082)
  outcome: inactive

## CNC(=O)ON=C(C)SC
[1]
  outcome: inactive
[2]
  outcome: inactive
[3]
  outcome: inactive
[4]
  outcome: inactive
[5]
  outcome: inactive
CYP3A5 (gene 1577)
  outcome: inactive
[6]
  outcome: inactive
[7]
  outcome: inactive
[8]
  outcome: inactive
[9]
  outcome: inactive
[10]
  outcome: inactive
[11]
  outcome: inactive
[12]
  outcome: inactive
[13]
  outcome: inactive
[14]
  outcome: inactive
[15]
  outcome: inactive
[16]
  outcome: inactive
HGF (gene 3082)
  outcome: inactive
[17]
  outcome: inactive

## CN(C)NC(=O)CCC(=O)O
[1]
  outcome: inactive
[2]
  outcome: inactive
[18]
  outcome: inactive
[3]
  outcome: inactive
[4]
  outcome: inactive
[5]
  outcome: inactive
CYP3A5 (gene 1577)
  outcome: inactive
[6]
  outcome: inactive
[7]
  outcome: inactive
[8]
  outcome: inactive
[9]
  outcome: inactive
[10]
  outcome: inactive
[11]
  outcome: inactive
[12]
  outcome: inactive
[13]
  outcome: inactive
[14]
  outcome: inactive
[15]
  outcome: inactive
[16]
  outcome: inactive
HGF (gene 3082)
  outcome: inactive
[17]
  outcome: inactive

## C[Si](Cn1cncn1)(c1ccc(F)cc1)c1ccc(F)cc1
[1]
  AC50: 82.4 µM (active)
[2]
  AC50: 31.9 µM (active)
[3]
  outcome: inactive
[4]
  outcome: inactive
[5]
  AC50: 81.9 µM (active)
CYP3A5 (gene 1577)
  outcome: inactive
[6]
  AC50: 76.9 µM (active)
[7]
  AC50: 15.8 µM (active)
[8]
  AC50: 39.6 µM (active)
[9]
  AC50: 72.5 µM (active)
[10]
  outcome: inactive
[11]
  AC50: 33.9 µM (active)
[12]
  AC50: 62.8 µM (active)
[13]
  AC50: 74.9 µM (active)
[14]
  outcome: inactive
[15]
  outcome: inactive
[16]
  AC50: 47.6 µM (active)
HGF (gene 3082)
  outcome: inactive
[17]
  AC50: 50 µM (active)

## CCCCOC(=O)c1ccccc1C(=O)O
[1]
  outcome: inactive
[2]
  outcome: inactive
[18]
  outcome: inactive
[3]
  outcome: inactive
[4]
  outcome: inactive
[5]
  AC50: 12.7 µM (active)
CYP3A5 (gene 1577)
  outcome: inactive
[6]
  outcome: inactive
[7]
  outcome: inactive
[9]
  outcome: inactive
[10]
  outcome: inactive
[11]
  outcome: inactive
[12]
  outcome: inactive
[14]
  outcome: inactive
[15]
  outcome: inactive
[16]
  outcome: inactive
HGF (gene 3082)
  outcome: inactive
[17]
  outcome: inactive

## FC(F)C(F)(F)OCC(Cn1cncn1)c1ccc(Cl)cc1Cl (configuration not stated)
[1]
  AC50: 35.2 µM (active)
[2]
  AC50: 28.7 µM (active)
[18]
  outcome: inactive
[3]
  AC50: 11.1 µM (active)
[5]
  AC50: 49.8 µM (active)
CYP3A5 (gene 1577)
  AC50: 83 µM (active)
[6]
  AC50: 34.8 µM (active)
[7]
  AC50: 16.6 µM (active)
[9]
  AC50: 38.7 µM (active)
[10]
  outcome: inactive
[11]
  AC50: 11.1 µM (active)
[12]
  AC50: 13 µM (active)
[13]
  AC50: 73.6 µM (active)
[14]
  AC50: 83.4 µM (active)
[15]
  AC50: 76.4 µM (active)
[16]
  AC50: 39.5 µM (active)
HGF (gene 3082)
  AC50: 87.2 µM (active)
[17]
  AC50: 33.4 µM (active)
